# Compound activity (PubChem)
# Sm TGR inh: S. mansoni TGR enzyme inhibition | purified TGR, DTNB reduction, TNB absorbance 405 nm | Potency, µM (highest dose often 114 µM), without a hit: top-dose activity change, negative = inhibition, hits mostly inhibitors | hit rate 3% among 360,000 | AID 485364; note: potency is the fitted concentration of half-maximal effect; % is set by controls: 0 for no effect and ±100 for the full control effect; nearly all actives have a fitted effect of over 60% in size
#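 TGR 20 nM + NADPH 100 uM (dispensed conc.), cpd preinc 15 min RT; start with NADPH (500 uM addition) then DTNB (15 mM addition). Kinetic TNB absorbance, 405 nm filter. Four-parameter Hill fit across titration.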
# HCMV antiviral: inhibitors of human cytomegalovirus. HFF cells, HCMV-luciferase reporter, 72 h; hits give low values. activity change, negative = inhibition, % at 57.5 µM. hit rate 4.5% among 410,000. AID 1259415; in the data active = activity change below about -60%; inconclusive = no clear call, values can overlap the other calls; inactive = above about -39%; note: % is set by controls: 0 for no effect and ±100 for the full control effect
#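 Luciferase read-out from HCMV-luciferase-infected HFFs (MOI 1 PFU/cell) 72 h post infection at 37C; compounds added after 16 h cell attachment; activity normalized between buffer-only basal and Salinomycin (10uM) inhibitor controls.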
# Pf growth 96h: inhibits malaria parasite growth, 96 h | P. falciparum luciferase reporter growth, 96 h | Potency, µM (series often up to 28.7 µM), without a hit: at the top dose activity change, negative = inhibition, most hits filed as inhibitors | hit rate 6.9% among 320,000 | AID 504834; note: potency is the fitted concentration of half-maximal effect; % is set by controls: 0 for no effect and ±100 for the full control effect
#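 Delayed-death screen, second-generation endpoint: infected erythrocytes, 2% hematocrit, 0.05% parasitemia final; 96 hours at 37 C, 5% CO2; luciferase detection reagent; luminescence decrease equals reduced growth.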
# Pf growth 48h: P. falciparum growth inhibition at 48 hours (one generation) | P. falciparum luciferase growth in erythrocytes, 48 h | Potency, µM (titrated, usually from 28.7 µM), for inactives: top-dose activity change, negative = inhibition, actives largely listed as inhibitors | hit rate 5.9% among 310,000 | AID 504832; note: potency is the fitted concentration of half-maximal effect; % is set by controls: 0 for no effect and ±100 for the full control effect
#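 First compound was added to culture medium, then infected red cells at 0.1% parasitemia and 2% hematocrit (final). After incubation at 37 C under 5% CO2, luciferase detection reagent was dispensed and light output recorded.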
# SARS PLpro yeast: SARS-CoV PLP inhibition in yeast. S. cerevisiae expressing SARS-CoV PLpro, growth rescue. Potency, µM (titrated, usually from 32.9 µM), for the others: top-dose activity, positive = growth rescue, hits mostly activators. hit rate 0.19% among 330,000; calls by dose curve; note: potency is the fitted concentration of half-maximal effect; 0% is about no effect; nearly all actives have a fitted effect of over 55% in size
# HCV inhibitor: HCV inhibition; Potency, µM (highest dose often 41.8 µM), inactives show at the highest dose activity change, negative = inhibition, most hits filed as inhibitors; AID 651820; hit rate 3.4% among 340,000; Huh7.5.1 HCVcc-Cre infection, luciferase reporter, 44 h; note: potency is the fitted concentration of half-maximal effect; % is set by controls: 0 for no effect and ±100 for the full control effect
#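 Luciferase read-out (15 sec integration) after a 15 min room-temperature substrate step quantifies HCVcc-Cre infection. Cells, 1,000 per well, had compound added 4 h post-plating, then virus at ~0.5 moi, and were cultured 44 h.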
# An asterisk follows results filed as active; ? = inconclusive; · = no result shown; [ ] = another dose, or the depositor's remark. An excerpt weighted towards active compounds, which were near 15% of everything screened. Unless noted, calls come from the whole dose curve; as a rule, active = well fitted curve in the direction sought with a large enough effect; inconclusive = small, poorly fitted or top-dose-only effect, or another doubt; inactive = no such curve, though single readings can be large; an effect the other way counts as inactive or inconclusive.
SMILES,Sm TGR inh,HCMV antiviral,Pf growth 96h,Pf growth 48h,SARS PLpro yeast,HCV inhibitor
COc1ccc(N2C(=O)/C(=C\c3ccco3)N=C2SCC(=O)NC(C)C)cc1Cl,0.0%,-19.4,?,-30.0%,-22.7%,?
CN1C/C(=C/c2cccnc2)C(=O)/C(=C/c2cccnc2)C1,?,-91.6*,?,?,-56.7%,?
CC(C)N(Cc1ccccc1)S(=O)(=O)c1ccc2c(c1)NC(=O)CO2,0.3%,-26.9,?,-6.4%,3.3%,-8.3%
Cc1ccc(NC(=O)N2CCN3CCCCC3C2)cc1C (configuration not stated),2.9%,-25.5,·,·,·,·
CCCC(=O)Nc1nc(C)c(-c2csc(Nc3cc(OC)ccc3OC)n2)s1,-24.3%,-24.3,?,?,2.7%,?
O=C(NCC1CCCO1)c1cccc(S(=O)(=O)Nc2ccc(F)cc2)c1 (configuration not stated),3.3%,9.5,15.8%,-22.0%,5.2%,-5.0%
CCCNC(=O)N1[C@H]2CC[C@@H]1C(C(=O)OC)=C(c1ccc(OC(F)(F)F)cc1)C2,-29.4%,-37.6,?,?,-0.4%,?
Cc1[nH]c2ccccc2c1C(c1ccccn1)c1c(C)[nH]c2ccccc12,5.62µM*,39.0,·,9.28µM*,-4.1%,-15.9%
CCN(c1ccc(C)cc1)S(=O)(=O)c1nnc(NC(=O)c2ccco2)s1,22.4µM*,-5.7,?,-8.3%,-27.1%,13.2%
CC(=O)Oc1ccc(-c2csc(Nc3cccnc3)n2)cc1,8.3%,-102.4*,?,35.7%,-5.1%,?
COc1ccc(C2C(C(=O)O)CC(=O)N2C2CCCCC2)cc1 (configuration not stated),-20.6%,-11.2,·,28.4%,3.6%,5.0%
O=C(COC(=O)C1CCCCC1)Nc1ccc(S(=O)(=O)N2CCOCC2)cc1,-4.9%,-23.7,0.0%,0.7%,4.4%,-2.6%
COc1ccc(C(=O)/C=C/c2ccc(N3CCCCC3)c([N+](=O)[O-])c2)cc1,5.9%,-30.7,?,-80.4%,6.1%,?
O=C(CCCN1C(=O)c2ccccc2C1=O)N1CCCCC1,-25.3%,31.1,5.22µM*,25.2%,8.2%,3.5%
Clc1ccc([C@@H](OCCN2CCCCC2)c2ccccc2)cc1,·,·,3.22µM*,?,·,·
Cc1nn2c(-c3ccccn3)ccnc2c1Cl,-0.5%,-22.2,16.4%,27.4%,0.9%,-2.7%
CCN(c1cc(C)cc(C)c1)S(=O)(=O)c1nnc(NC(=O)C(C)(C)C)s1,5.1%,-67.2*,26.6%,?,0.1%,2.1%
COc1ccc(N2CCN(C(=O)C3CCN(S(=O)(=O)c4cn(C)cn4)CC3)CC2)cc1,-2.0%,-72.4*,·,·,·,·
COC(=O)c1ccc(NC(=S)NC(=O)c2c(Cl)cnn2C)cc1,-3.1%,-21.9,?,?,17.8%,14.1%
COC(=O)c1ccc(Cl)cc1NC(=O)N1CCCn2nc(C)cc21,4.3%,6.9,·,·,·,·
COc1ccc(C(=O)N/N=C/c2ccc(N3CCOCC3)s2)cc1OC,-29.4%,-5.9,?,?,1.3%,7.5%
O=C1CCCC2=C1C(c1ccc(O)cc1)c1c(ccc3ccccc13)N2 (configuration not stated),25.1µM*,-5.3,?,?,-0.7%,-0.6%
COc1cc(NC(=O)c2c(OC)cccc2OC)ccc1NC(=O)c1cc2ccccc2o1,-10.2%,44.8,4.1%,81.5%,-8.1%,25.1µM*
COc1cccc(Nc2nc(-c3cccnc3)cs2)c1,-2.7%,224.4,-23.7%,123.5%,5.2%,?
COc1ccc(C(=O)N/N=C/c2sc(=O)n(Cc3cccc(C(=O)O)c3)c2Cl)cc1,22.4µM*,0.0,-16.6%,-10.9%,1.8%,9.1%
CCOc1ccc(C2=NNC(c3cccs3)=Nc3ccc(OC)cc32)cc1,-3.4%,21.8,-30.7%,11.7µM*,-31.8%,8.4%
